# Measurements reported in the emibetuzumab library of Makowski et al. (2022).
# The other results are listed elsewhere or left out. The hit rate among all sequences tested is not known here.
# B1: VH:VL chains; a variant is named by its letters at X, in order (parent)
# chain 1: QVQLVQSGAEVKKPGASVKVSCKASGYTFTDYXMHWVRQAPGQGLEWMGXVNPNXXXTTYNQKFEGRVTMTTDTSTSTAYMELRSLRSDDTAVYYCARXNXLDXWGQGTTVTVSS
# chain 2: DIQMTQSPSSLSASVGDRVTITCSVSSSVSSIYLHWYQQKPGKAPKLLIYSTSNLASGVPSRFSGSGSGTDFTLTISSLQPEDFATYYCQVYSGYPLTFGGGTKVEIK
# Variants of: B1
# Assay: yeast display scFab, FACS + sequencing
# Conditions: with MET
# Outline: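 Heavy-chain CDR mutant scFab yeast surface library, enriched by two magnetic rounds on HGFR-Fc-coated Protein A beads and then by FACS. Cells were labelled with 1 nM HGFR-Fc in PBSB with 1% milk and anti-Myc for 3 h at room temperature, and the top 50% antigen-positive cells were gated. Round-3 sorted and input populations were deep sequenced in two replicates. Antigen binding call: positive if a sequence occurred in both antigen-positive samples, negative if it occurred only in input.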
row,Variant,antigen binding call
1,YRGRGSSF,binds
2,YTTGSASF,no binding
3,YRGRGASF,binds
4,VRTEDASF,no binding
5,FRTGDAVF,binds
6,FRTGDSAS,binds
7,FRTGDDSF,no binding
8,FRTGDAVS,binds
9,VTGGDSLV,no binding
10,FKTRDFAY,no binding
11,VEKEGDVY,no binding
12,DATGGASD,no binding
13,YRRRGYVF,binds
14,YKRRSSVF,binds
15,YRAGGYVD,binds
16,AKGEDSVF,no binding
17,YRRGGYVD,no binding
18,YRAGGYVF,binds
19,SEARSSSF,no binding
20,YRRRGSVF,binds
21,YRRRGAVF,binds
22,VAGGAYLY,no binding

row,Variant,antigen binding call
1,DTATADWA,no binding
2,YRARSAAV,binds
3,FRAGGAAV,binds
4,FRARGAAV,binds
5,FRRGDAAV,binds
6,YAARGAAV,no binding
7,YGARNAAV,no binding
8,DTAESSSF,no binding
9,YTGTSDGV,no binding
10,VEGGGAVV,no binding
11,FRTKDDVY chain 1 E46K,no binding
12,SEARSAAV,no binding
13,FRARSAAV,binds
14,DRAGDAAV,no binding
15,FRKGGSGD,binds
16,FAAGGSGD,no binding
17,FREGGSGD,no binding
18,FRAGGSGD,binds
19,VGETSYVD,no binding
20,SKRKSSGA,no binding
21,SKTRGAGV,no binding
22,SGEEGSGA,no binding

row,Variant,antigen binding call
1,SKTKSSGA,no binding
2,SKAKGFGV,no binding
3,SKERGDGA,no binding
4,SKAKGSGV,binds
5,SKAKGSGA,binds
6,SKAGGVGA,no binding
7,SKKRGSGA,binds
8,SKAGGAGA,binds
9,SAAGGAGA chain 1 L45S,no binding
10,VAATADAV,no binding
11,VAGTSDGA,no binding
12,DATGGFGV,no binding
13,DAGEGFVA,no binding
14,VEEEAFAV,no binding
15,VTGEDSLV,no binding
16,VETGNSGA,no binding
17,YRERGAAF,binds
18,YRERGAGF,binds
19,DRGRDDAA,no binding
20,DAKEGDLV,no binding
21,YRTKASLD,binds
22,YREKGSLD,binds

row,Variant,antigen binding call
1,DATGGSLD,no binding
2,YRTGGSLD,binds
3,YRAKGSLD,binds
4,DTREGDVA,no binding
5,STAESDGA,no binding
6,VGEGGDAY,no binding
7,VAEKGFLV,no binding
8,SRRETFVF,no binding
9,DGGTNDVA,no binding
10,VAGTDAGD,no binding
11,FKGEGSLY,no binding
12,FKGRGSGY,binds
13,VKGRASGY,no binding
14,FKGRGSLY,binds
15,YKRGASLA,binds
16,YTRGAAVA,no binding
17,YKRGASVA,binds
18,YTRGASGA,no binding
19,YTRGADVA,no binding
20,YTRGAALA,no binding
21,YRTAGAAD,binds
22,YRTAGSGD,binds

row,Variant,antigen binding call
1,YRTAGSSD,binds
2,YRTAGAGD,binds
3,VATGDDGV,no binding
4,STAESSSF,no binding
5,DKTGNDVA,no binding
6,DRAGDDVY,no binding
7,YTGTSAVA,no binding
8,VKGRADAA,no binding
9,VAGRGSAA,no binding
10,VKGRGSAA,binds
11,SEGRGDAA,no binding
12,SAGRGSAA,no binding
13,SKGRGSAA,binds
14,VRGRGFLD,binds
15,VEGGGDGD,no binding
16,VRGGGFGV,no binding
17,VRRANFLD,no binding
18,AAGRGFLD,no binding
19,VRGGGFGD,binds
